Outcome and AC50 data for 31 molecules are collected here from PubChem BioAssay (EPA / NIEHS).

Calls of active or inactive are those of the source. How the source made its calls: active means hit-call score of the fitted dose curve at least 0.9, where 1 is the maximum; inactive means score below 0.9.

The assay in a line: CCTE_Shafer_MEA_acute_burst_duration_mean: CCTE's Neural Acute Assay for Mean Burst Duration, Shafer Lab (AID 2284014). As for the experimental part: CCTE_Shafer_MEA_acute assay is conducted using Axion Biosystems 48 well microelectrode array (MEA) plates and Maestro recording system. Each well of the MEA plate contains a grid of 16 microelectrodes embedded in the culture surface. Electrically active cells, such as neurons, can be cultured over the electrodes, and electrical activity in these cells can be recorded extracellularly. The spontaneous firing of neurons is captured from each electrode on a microsecond timescale providing both temporally and spatially precise data. […] The CCTE_Shafer_MEA_acute assay uses primary cultures of rat cortical neurons. As these cultures mature over time, neural networks develop functional activity and form cohesive networks in which electrical activity can be highly coordinated. Baseline 40-minute recordings are made on days post-plating 13 or 15, followed by a secondary 40-minute recording after chemical exposure.CCTE_Shafer_MEA_acute_burst_duration_mean is a component of the CCTE_Shafer_MEA_acute assay. It measures the average time from the first spike (action potential firing) to the last spike in a single-electrode burst (temporally-clustered group of spikes) during a recording in a microelectrode array (MEA) using Axion Biosystems Maestro 768 channel amplifier with the AxIS adaptive spike detector. The recordings before and after chemical treatment are used to calculate a percent change in the mean burst duration in each well.Data from the assay component CCTE_Shafer_MEA_acute_burst_duration_mean was analyzed into 1 assay endpoint. This assay endpoint, CCTE_Shafer_MEA_acute_burst_duration_mean, was analyzed in the negative analysis fitting direction relative to DMSO as the negative control and baseline of activity. Using a type of functional reporter, gain or loss-of-signal activity can be used to understand electrical activity.
Spontaneous activity in the cortical cultures was recorded using an Axion Biosystems Maestro 768 channel amplifier and Axion Integrated Studios (AxIS) v1.8 (or later) software. The amplifier recorded from all channels simultaneously (gain = 1200 x; sampling rate = 12.5 kHz/channel): raw signals were filtered with a Butterworth band-pass filter (300-5000 Hz), which filters out slower local field potentials leaving only fast potentials, i.e., "spikes", arising from extracellular currents associated with action potentials (Pine 2006; Wheeler and Nam 2011). On-line spike detection of filtered signals was conducted with the AxIS adaptive spike detector, using a threshold of 8x the root mean squared (rms) noise on each channel. Any electrodes with rms noise levels greater than 5 uV were grounded (e.g., no data were recorded). Once grounded, an electrode was grounded for the duration of the experiment. All recordings were conducted at 37 C. Wells were deemed usable if on the day of the exposure >/= 10 electrodes were active (defined as >/= 5 spikes/min). On DIV 13 or 15, a minimum of three wells from one cortical culture preparation were treated with each compound (0.03-40 uM). Prior to recording baseline activity, each mwMEA plate was placed in the Maestro at 37 C and allowed to sit for 20 min while firing rates stabilized. Baseline activity (40 min) was recorded before the addition of each compound. An additional 40 min of spontaneous activity was recorded in the presence of each compound. Changes in network parameters relative to baseline were assessed following compound treatment.
As for `CC1(C)C(C=C(Cl)Cl)C1C(=O)OC(C#N)c1cccc(Oc2ccccc2)c1` (stereo unspecified), the molecule was classed as inactive.
As to `CCOP(=O)(OCC)Oc1nc(Cl)c(Cl)cc1Cl`, the AC50 was 2.98 nM (active).
In the case of `CCCC(=NOCC)C1=C(O)CC(CC(C)SCC)CC1=O` (stereo unspecified), the concentration at half-maximal activity (AC50) was 31000 nM (active).
For `O=C(Nc1ccccc1-c1ccc(Cl)cc1)c1cccnc1Cl`, the outcome was inactive.
Turning to `Nc1c(Cl)c(F)nc(OCC(=O)O)c1Cl`, the result was inactive.
Still for that read-out and setting: then `Clc1nc(Cl)nc(Nc2ccccc2Cl)n1`, with “inactive”; and `CC(C)N1C(=O)N(c2ccccc2)CSC1=NC(C)(C)C`, with “inactive”; and `CCOc1cc(C(C)(C)C)ccc1C1COC(c2c(F)cccc2F)=N1` (stereo unspecified), with “inactive”.
As for `COP(=S)(OC)SCn1nnc2ccccc2c1=O`, the result was inactive.
Regarding `COC(=O)N(C(=O)N1CO[C@@]2(C(=O)OC)Cc3cc(Cl)ccc3C2=N1)c1ccc(OC(F)(F)F)cc1`, the call was inactive.
With `Cc1nc(N(C)C)nc(OC(=O)N(C)C)c1C`, the outcome was inactive.
For the molecule `CC1(C)CCC(=Cc2ccc(Cl)cc2)C1(O)Cn1cncn1` (stereo unspecified), the result was inactive.
Still for that read-out and setting: under `CC(C)C1(C)N=C(c2ncccc2C(=O)O)NC1=O` (stereo unspecified) stands “inactive”.
Still for that read-out and setting: under `COCC(=O)N(c1c(C)cccc1C)C(C)C(=O)OC` (stereo unspecified) stands “inactive”.
On to `CO/N=C(/C1=NOCCO1)c1ccccc1Oc1ncnc(Oc2ccccc2Cl)c1F`, for which the result was inactive.
As for `CCOC(=O)C(C)OC(=O)c1cc(Oc2ccc(C(F)(F)F)cc2Cl)ccc1[N+](=O)[O-]` (stereo unspecified), the result was inactive.
Same read-out and setting: then `CCOc1nc(F)cc2nc(S(=O)(=O)Nc3c(Cl)cccc3Cl)nn12`, with “inactive”; and `OC(c1ccc(Cl)cc1)(c1ccc(Cl)cc1)C(Cl)(Cl)Cl`, with “inactive”; and `CCCCC(O)(Cn1cncn1)c1ccc(Cl)cc1Cl` (stereo unspecified), with “inactive”.
On to `C=C(C)CN(CC)c1c([N+](=O)[O-])cc(C(F)(F)F)cc1[N+](=O)[O-]`, for which the molecule was called inactive.
For `CC1(C)C(C(=O)OC(C#N)c2cccc(Oc3ccccc3)c2)C1(C)C` (stereo unspecified), the result was inactive.
Same read-out and setting: then `CCCN(CC)CC1COC2(CCC(C(C)(C)C)CC2)O1` (stereo unspecified), with “inactive”; and `N#Cc1c[nH]cc1-c1cccc2c1OC(F)(F)O2`, with “inactive”; and `Cn1c(-c2ccccc2)cc(-c2ccccc2)[n+]1C`, with “inactive”.
As to `CC(C)N1C(=O)c2ccccc2NS1(=O)=O`, the call was inactive.
Consider `Cc1ccc(N=CN(C)C=Nc2ccc(C)cc2C)c(C)c1`, for which the AC50 was 4210 nM (active).
Take `Cc1c(COC(=O)[C@@H]2[C@H](/C=C(\Cl)C(F)(F)F)C2(C)C)cccc1-c1ccccc1`: the half-maximal activity concentration (AC50) was 1470 nM (active).
`CC(C)=CC1C(C(=O)OCc2coc(Cc3ccccc3)c2)C1(C)C` (stereo unspecified): the result was inactive.
`CN/C(=N\[N+](=O)[O-])NCc1cnc(Cl)s1`: the outcome was inactive.
`CNC(=O)Oc1cccc2ccccc12`: the outcome was inactive.
For the molecule `N#CN=C1SCCN1Cc1ccc(Cl)nc1`, the molecule was called inactive.

For orientation: AC50 means the concentration giving half of the maximal activity seen.
